The record followed here is PubChem BioAssay AID463173 (ICCB-Longwood Screening Facility, Harvard Medical School, 2010).

The campaign covered roughly 52,000 compounds. About 4,300 (8.3%) were called active. The full list was thinned out, with actives kept by preference. Unmarked numbers belong to inactive results. Cut-off read from the data, not from the text of the source: active = survival mostly below about 52% (no sharp cut-off); inactive = mostly above about 56%.

The assay relates to DeltatarO mutant. As to the kind of experiment: growth inhibition of S. aureus wild type versus tarO mutant, primary screen, teichoic acid synthesis inhibitors, RN4220, OD600 (AID 463173). To be noted: OD600, 18 h, stronger effect = lower value, screened at 18.75 µg/mL (by protocol).
On to `Cc1ccccc1OCC(=O)Nc1sc2c(c1C(=O)OC(C)C)CCCC2`, for which the survival was 77%.

As to `Cc1ccc(CN2C(=O)C(O)(CC(=O)c3ccc(C)cc3)c3ccccc32)cc1` (stereo unspecified), the survival was 65%. The same measure for `COCCCNc1oc(-c2ccc(COc3ccccc3C)o2)nc1C#N`: 43% (active); for `COc1ccc(NC(=O)N(Cc2nnc3n2CCCCC3)c2ccc(OC)c(Cl)c2)cc1`: 60%.

In the case of `CC(C)CCNC(=O)CN1C(=O)c2cccnc2Oc2ccccc21`, the survival was 85%.

For the compound `CCOc1ccc(OCC)c(Nc2nc3ccccc3c3nnc(C)n23)c1`, the survival was 91%. For `COc1ccc(OC)c(NC(=O)Cn2cc(C(=O)c3cccs3)c3ccccc32)c1` the value was 50%.

`O=C(Nc1ccccc1Cl)[C@H](CSCc1ccccc1)N1Cc2ccccc2C1=O`: the survival was 58%. As for `CCOc1ccc2[nH]c(=O)c(CN(Cc3ccccc3OC)C(=O)N3CCCC3)cc2c1`, the survival is 96%.

Regarding `CCn1c(CNC(=O)C23CC4CC(CC(C4)C2)C3)nnc1SCC(=O)Nc1ccc(F)cc1`, the survival is 71%. Turning to `Cc1cc(Nc2cccc(O)c2)c2cccc(Br)c2n1`, the survival was 61% (active). For `COc1ccc(NC(=O)CSCc2cc(=O)c3cc(C)ccc3[nH]2)cc1` the value was 68%; for `O=C(NCCc1csc(-c2cccc(F)c2)n1)c1ccc(Br)o1`, 83%. Regarding `O=C(Cc1cccs1)Nc1c(C(=O)Nc2ccc(F)cc2)oc2ccccc12`, the survival was 94%. The same measure for `CCCN1C(C(=O)c2ccccc2)=C(OC(=O)c2ccc(F)cc2)c2ccccc2S1(=O)=O`: 31% (active); for `CC1=C(C(=O)Nc2ccc(C)cc2C)C(c2ccccc2C)n2ncnc2N1` (stereo unspecified): 100%; for `CCC(=O)N1CCc2cc(S(=O)(=O)NC(CC(C)C)C(=O)Nc3ccc(CC)cc3)ccc21` (stereo unspecified): 60% (active). The same measure for `Cc1ccc(C(=O)N2CCn3c4c(c5cc(C)ccc53)CCCC42)cc1` (stereo unspecified): -1% (active); for `N#CC(C#N)=C1c2ccccc2-c2nc(C#N)c(C#N)nc21`: 4% (active). The same measure for `COc1cccc(CNC(=O)CCn2c(=O)c3cccn3c3ccc(F)cc32)c1OC`: 59%; for `CCCOc1ccccc1C1Oc2nc(SC)nnc2-c2ccccc2N1C(C)=O` (stereo unspecified): 82%. Turning to `CC(=O)c1ccc(NC(=O)C2CCC(CNS(=O)(=O)c3ccc4c(c3)CCCC(=O)N4)CC2)cc1` (stereo unspecified), the survival is 73%. For `Cc1nnc(NC(=O)CSc2nccn2Cc2ccc(Cl)cc2)s1`, the survival is 112%.

Consider `COc1ccccc1NC(=O)CCS(=O)(=O)c1cc2c3c(c1)CCN3C(=O)CC2`, for which the survival was 99%. The same measure for `CCc1cccc(-n2nnc(-c3nsc(NC(=O)c4ccc(C)cc4)n3)c2C)c1`: 54%; for `COc1cc(-c2nc(SCC(=O)Nc3ccc(C)cc3)c(-c3ccc(F)cc3)[nH]2)cc(OC)c1OC`: 91%; for `CCC(C(=O)Nc1cc(-c2nc3cccnc3s2)ccc1C)c1ccccc1` (stereo unspecified): 37% (active). Consider `COc1cc(OC)c(NC(=O)C(C)n2nc(-c3ccc(C)c(C)c3)ccc2=O)cc1Cl` (stereo unspecified), for which the survival is 64%. With `CC(=O)N1c2c(cc(Br)cc2S(=O)(=O)Nc2ccccc2C)CC1C` (stereo unspecified), the survival was 68%. As for `Nc1nc(OC(C(F)(F)F)C(F)(F)F)nc(OC(C(F)(F)F)C(F)(F)F)n1`, the survival was 13% (active). The same measure for `COC(=O)c1ccc(NC(=O)C(=O)NCC(c2cccnc2)N2CCc3ccccc32)cc1` (stereo unspecified): 34% (active).

Turning to `CCOC(=O)c1c(NC(=O)/C=C/c2ccc(OC)cc2)sc2c1CCC(C)C2` (stereo unspecified), the survival is 23% (active).

For `CCOc1ccccc1C1Nc2ccccc2-c2nnc(SCc3ccccc3)nc2O1` (stereo unspecified), the survival was 44% (active).

Regarding `CN1C(=O)Cc2cc(S(=O)(=O)NCCc3ccccc3)ccc21`, the survival is 123%. In the case of `COc1cc(NC(=O)CCn2cnc3ccccc3c2=O)cc(OC)c1`, the survival is 122%. For `CCc1ccc(NC(=O)CNC(=O)Cn2c(C)cc3ccccc3c2=O)cc1` the value was 114%. For `O=C(O)CCc1ccc(-c2ccccc2)n1CC(=O)Nc1ccccc1C(F)(F)F` the value was 60%.

As for `Nc1nonc1C(=O)NCCNCc1cccc(Cl)c1Cl`, the survival was 65%. Regarding `Cc1ccc2c(c1C)NC(C(=O)O)C1CC=CC21` (stereo unspecified), the survival is 85%. Consider `CCCCN(CCCNC(=O)CN1N=C(c2ccc(C)cc2)CCC1=O)c1ccccc1`, for which the survival is 92%.

As to `CCCCSCCCNC(=O)CN1C(=O)c2cccnc2Oc2ccc(Cl)cc21`, the survival was 94%.

In the case of `CC(Oc1ccccc1)C(=O)Nc1nc2ccc(S(N)(=O)=O)cc2s1` (stereo unspecified), the survival is 102%.

As for `CCc1ccccc1NC(c1nnc(-c2cccc(F)c2)o1)c1ccc(F)cc1Cl` (stereo unspecified), the survival is 96%.

For `CCc1cccc(C)c1NC(=O)CN1CCCN(Cc2ccc(C)cc2)S1(=O)=O`, the survival is 8% (active). As for `CC(=O)Nc1ccc(S(=O)(=O)NCc2ccc3c(c2)CCN3C(C)=O)cc1`, the survival is 89%. Take `CCS(=O)(=O)c1ncc(Cl)c(C(=O)N2CCN(c3cccc(Cl)c3)CC2)n1`: the survival was 8% (active). With `COc1cccc(CNC(=O)COCc2cc(-c3ccc4c(c3)OCO4)on2)c1`, the survival was 37% (active). For `CCOc1ccc(CCNC(=O)c2cc3c(=O)oc4ccc(C)cc4c3s2)cc1OCC` the value was 67%.

Regarding `CC(C)(C)c1ccc(C(=O)Nc2ccccc2C(=O)OCc2cc(=O)n3ccsc3n2)cc1`, the survival is 73%. Turning to `CCCCc1nc2ccccc2n2c(-c3ccc(OC)cc3)c3c(=O)n(C)c(=O)n(C)c3c12`, the survival was 49%. For `Cc1ccc(NC(=O)C(C)Sc2n[nH]c(-c3ccccc3O)n2)cc1` (stereo unspecified) the value was 23% (active). The same measure for `Cc1ccc(CNc2nc3ccccc3n3c(C)nnc23)cc1`: 88%; for `Cc1nn(-c2ccccc2)c2sc(C(=O)Nc3cccc(O)c3)cc12`: 5% (active); for `Cc1ccc(CNC(=O)c2ccc3c(c2)CCN3S(=O)(=O)c2ccccc2)cc1`: 37% (active).

Consider `Cc1ccc(S(=O)(=O)N=C2SCCCS2)cc1`, for which the survival was 91%.

Take `O=C(CCc1ccccc1)NC1CC(=O)N(c2ccccc2)C1` (stereo unspecified): the survival is 94%.

Turning to `O=c1c2sccc2n(Cc2cc(=O)n3ccccc3n2)c(=O)n1-c1cccc(C(F)(F)F)c1`, the survival was 52%. For `Cc1cn2c(=O)cc(COC(=O)c3cccc(NC(=O)c4ccccc4Cl)c3)nc2s1` the value was 102%.

As for `Cc1cc(-c2ccc(S(=O)(=O)Nc3cccc(Cl)c3C)cc2)on1`, the survival was 94%. The same measure for `Cc1ccc(C)c(Nc2nnc(-c3ccc(C)c(S(=O)(=O)N4CCCCC4)c3)c3ccccc23)c1`: 119%.

As to `CC1CCCN(S(=O)(=O)c2ccc(NC(=O)CSc3nc4ccccc4o3)cc2)C1` (stereo unspecified), the survival is 58%. For `CCC1CN(C(=O)NCc2ccc(F)cc2)c2cc(C)ccc2O1` (stereo unspecified) the value was 52%; for `COc1ccccc1-c1nnc2n(CCc3ccccc3)c(=O)c3ccccc3n12`, 69%; for `Cc1ccc(-c2nc3nc(C)cc(Nc4ccccc4O)n3n2)cc1`, 75%. Consider `Cc1cccc(NC(=O)CN(c2ccc(C(C)C)cc2)S(=O)(=O)c2c(C)nn(C)c2C)c1C`, for which the survival was 42% (active). The same measure for `CCOc1ccc(NC(=O)CSc2nc(-c3ccc(OC)cc3)nc3c2Cc2c(CO)cnc(C)c2O3)cc1`: 79%; for `COc1ccc(N2CCN(Cc3nc4c(c(=O)[nH]c(=O)n4C)n3Cc3ccc(C)cc3)CC2)cc1`: 113%. The same measure for `Cc1ccc(CNC(=O)CN2C(=O)C3CCCCN3c3ccc(C(=O)N(C)C)cc32)cc1` (stereo unspecified): 88%; for `Cn1c(=O)n(C)c2cc(N3CCOCC3)c(NC(=O)c3ccc(Cl)cc3)cc21`: 87%; for `Cc1ccc(C(=O)Nc2nnc(S(=O)(=O)N(C)Cc3ccc(Cl)cc3)s2)cc1`: 99%. In the case of `COc1ccc(CNC(=O)CCn2c(=O)c3cccn3c3ccc(F)cc32)cc1OC`, the survival is 91%. Take `CCOc1ccc(NC(=O)C2CCCN(c3cnccn3)C2)cc1` (stereo unspecified): the survival is 86%. For `COc1ccccc1-c1nc2c(c(SCc3cc(C)ccc3C)n1)Cc1c(CO)cnc(C)c1O2` the value was 41% (active); for `O=C(NC1(C(F)(F)F)NC(=O)N(CCc2ccccc2)C1=O)c1ccccc1F` (stereo unspecified), 76%.

In the case of `COc1ccc(C2=CC(c3ccc(F)cc3)n3ncc(C(=O)Nc4ccc(C)cc4)c3N2)cc1` (stereo unspecified), the survival is 106%. As to `CCCc1ccc(OCc2ccc(C(=O)Nc3ccccc3C(=O)OC)o2)cc1`, the survival was -2% (active). On to `CCCCNC(=O)Cn1c(=O)cc(C)c2c(C)nn(-c3ccc(CC)cc3)c21`, for which the survival was 55%. Consider `CCc1ccccc1NC(=O)COCc1cc(-c2ccco2)on1`, for which the survival is 55%. The same measure for `CN(C1CCCCC1)C(c1ccc(F)cc1)c1nnnn1C1CCCCC1` (stereo unspecified): 83%; for `Cc1c(NC(=O)c2cc(-c3ccc(O)cc3)on2)c(=O)n(-c2ccccc2)n1C`: 169%; for `COc1ccc(CCNC(=O)Cn2c(=O)n(-c3cc(OC)c(OC)c(OC)c3)c(=O)c3ccccc32)cc1OC`: 81%. The same measure for `Cc1ccc(-n2ncc(C(=O)NCCN3CCc4ccccc4C3)c2C2CCN(C(=O)OC(C)(C)C)CC2)cc1C`: 99%; for `COc1ccc(NC(=O)CCSc2nc(-c3ccc(OC)cc3)cc(C(F)(F)F)n2)cc1`: 70%.

Take `O=C(CSc1nc2c([nH]c3ccccc32)c(=O)n1-c1ccccc1)c1ccccc1`: the survival was 77%.

Take `CCOC(=O)C1=C(CS(=O)(=O)c2ccc(OC)c(Cl)c2)NC(=O)NC1c1cccc(OC)c1` (stereo unspecified): the survival is 59%. With `O=C(NCCc1csc2nc(-c3cccc(F)c3)nn12)c1ccc(Br)o1`, the survival is 76%. The same measure for `Cn1c(=O)c2c(-c3ccc(Cl)cc3)n(CCc3ccccc3)cc2n(C)c1=O`: 93%; for `CCC(Oc1ccccc1)C(=O)Nc1ccc(OCc2cc(=O)n3ccc(C)cc3n2)cc1` (stereo unspecified): 91%.

Regarding `CN(C)c1ccc(-c2cc(-c3ccccc3)c(C#N)c(N)n2)cc1`, the survival is 105%. `O=C(CCn1ccc2cc(S(=O)(=O)N3CCCC3)ccc21)NCc1ccccc1F`: the survival is 94%.

Turning to `CN(C)CCCNc1c2c(nc3cc(-c4cccc(F)c4)nn13)CCC2`, the survival was 103%.
